Source: PubChem (National Center for Advancing Translational Sciences (NCATS))
Rows were chosen to be rich in hits. Some 10% of all compounds tested hit in one or more screens of this group.
BAZ2B block: inhibitors of human BAZ2B bromodomain | AlphaScreen BAZ2B-H3K14Ac peptide displacement | AID 504333 | 360,000 tested, 4.4% active | Q9UIF8 | Potency, µM (doses to about 114 µM), without a hit: top-dose activity change, negative = inhibition, usual class: inhibitors; note: potency is the fitted concentration of half-maximal effect; % is set by controls: 0 for no effect and ±100 for the full control effect; nearly all actives have a fitted effect of over 60% in size
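BAZ2B 50 nM plus b-H3(5-23)K14Ac 50 nM, PBS pH 7.4/0.01% Tween-20, 30 min RT; compound added (max 110 uM), 30 min RT; streptavidin donor/Ni-chelate acceptor beads 10 ug/mL final, 20 min dark; AlphaScreen read.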
JMJD2A Tudor: JMJD2A Tudor domain (human) inhibition | O75164 | AlphaScreen JMJD2A-Tudor / H3K4me3 peptide binding | Potency, µM (series often up to 114 µM), inactives show at the top dose activity change, negative = inhibition, hits mostly inhibitors | 390,000 tested, 4.4% active; note: potency is the fitted concentration of half-maximal effect; % is set by controls: 0 for no effect and ±100 for the full control effect; nearly all actives have a fitted effect of over 50% in size
G9a inh: G9a (human) methyltransferase inhibition. Potency, µM (doses to about 102 µM), without a hit: top-dose activity, negative = inhibition, most hits filed as inhibitors. G9a H3K9 monomethylation, AlphaScreen, 2 h. AID 504332. 350,000 tested, 8.8% active. Q96KQ7; note: potency is the fitted concentration of half-maximal effect; % is set by controls: 0 for no effect and ±100 for the full control effect; nearly all actives have a fitted effect of over 75% in size
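Enzyme 20 nM + cpd, 15 min RT; add b-H3K9 pep 500 nM / SAM 20 uM; 2 h RT; anti-H3K9me1 Ab 0.5 ug/mL + SA donor / anti-rabbit acceptor beads 20 ug/mL each, 10 min; AlphaScreen read.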
CtBP-E1A inh: blocks the CtBP interaction with E1A; AlphaScreen GST-E1A/His-CtBP binding, 1536-well; stronger effect = lower value; activity change, % (no concentration beside the values); 340,000 tested, 0.49% active; AID 651724; in the data active = activity change below about -65%; inconclusive = mostly about -30% to -63%; note: % is set by controls: 0 for no effect and ±100 for the full control effect
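GST-E1A and His-tagged CtBP (125 nM each as 5X stock) were preincubated with pin-transferred compound for 2 h at 37 °C in the dark, then glutathione donor and nickel acceptor beads were added for 1 h before AlphaScreen reading.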
Six1-Eya2 inh: blocks human Six1 binding to Eya2. Q15475+O00167. AlphaScreen GST-Six1/His-Eya2 binding, biochemical; stronger effect = lower value. activity change, % (no concentration beside the values). 360,000 tested, 0.56% active. AID 651725; in the data active = activity change below about -65%; inconclusive = mostly about -30% to -63%; note: % is set by controls: 0 for no effect and ±100 for the full control effect
Target sequence (O00167 whole entry, looked up): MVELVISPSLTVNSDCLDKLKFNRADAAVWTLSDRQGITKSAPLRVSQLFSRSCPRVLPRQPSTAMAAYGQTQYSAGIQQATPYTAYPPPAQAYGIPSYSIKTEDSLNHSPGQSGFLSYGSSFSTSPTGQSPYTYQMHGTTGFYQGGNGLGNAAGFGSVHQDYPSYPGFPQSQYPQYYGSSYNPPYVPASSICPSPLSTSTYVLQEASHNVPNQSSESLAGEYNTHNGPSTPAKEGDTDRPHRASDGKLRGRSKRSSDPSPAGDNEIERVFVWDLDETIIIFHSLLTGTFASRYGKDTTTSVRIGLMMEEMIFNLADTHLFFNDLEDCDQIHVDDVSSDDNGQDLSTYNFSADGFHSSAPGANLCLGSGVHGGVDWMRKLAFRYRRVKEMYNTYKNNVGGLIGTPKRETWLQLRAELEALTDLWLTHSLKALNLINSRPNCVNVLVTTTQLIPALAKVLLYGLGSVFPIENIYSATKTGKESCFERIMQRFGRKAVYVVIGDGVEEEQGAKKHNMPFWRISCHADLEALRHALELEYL
Target sequence (Q15475 whole entry, looked up): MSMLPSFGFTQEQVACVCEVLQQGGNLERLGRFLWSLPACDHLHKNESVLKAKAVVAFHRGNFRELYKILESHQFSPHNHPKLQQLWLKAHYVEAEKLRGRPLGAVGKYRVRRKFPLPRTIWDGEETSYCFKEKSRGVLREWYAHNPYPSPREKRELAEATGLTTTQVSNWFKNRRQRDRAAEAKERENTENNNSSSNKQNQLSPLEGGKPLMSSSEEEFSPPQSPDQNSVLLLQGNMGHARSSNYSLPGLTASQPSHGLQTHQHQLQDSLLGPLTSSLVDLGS
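Six1/Eya2 binding was read as AlphaScreen signal after compounds were pinned into GST-Six1 plus His-tagged Eya2 (5X stock 250/500 nM) in pH 8.0 Tris/NaCl/TCEP buffer, beads added, then incubated 1 h, 37 C, dark.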
HP1b binding inh: blocks HP1-beta chromodomain binding to methylated histone tails; AID 540317; AlphaScreen HP1-beta / biotin-H3K9me3 peptide binding; P83916; Potency, µM (highest dose often 114 µM), inactives show top-dose activity change, negative = inhibition, most hits filed as inhibitors; 390,000 tested, 0.56% active; note: potency is the fitted concentration of half-maximal effect; nearly all actives have a fitted effect of over 70% in size
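Compound inhibition of the preformed complex between 50 nM HP1-beta and 50 nM biotinylated H3K9me3 peptide was read by AlphaScreen. Buffer was PBS pH 7.4 with 0.01% Tween-20. Incubations ran 30 min at room temperature, with 10 ug/mL donor/acceptor beads.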
The depositor's hits bear a star; ? = inconclusive; · = no result given; [ ] = another dose, or the depositor's remark. Unless noted, calls come from the whole dose curve; as a rule, active = well fitted inhibition curve with a large enough effect; inconclusive = small, poorly fitted or top-dose-only effect; inactive = no such curve, though single readings can be large or run the other way.

SMILES | BAZ2B block | JMJD2A Tudor | G9a inh | CtBP-E1A inh | Six1-Eya2 inh | HP1b binding inh
CCOc1ccc(-c2cc(C(=O)N3CCN(c4cccc(C)c4)C(C)C3)c3ccccc3n2)cc1 (stereo not given) | 3% | -31% | ? | · | · | 44%
Cc1ccc(/C(=N/Nc2ncnc3ccccc23)C(=O)O)cc1 | ? | ? | ? | -77* | -84* | 4%
O=C(O)CNc1nc(-c2ccccc2)c2cc([N+](=O)[O-])ccc2n1 | 79µM* | -22% | 7.9µM* | -20 | -17 | 20%
COc1ccc(-n2nc(C(=O)NCc3ccc(F)cc3Cl)c3c4ccccc4n(C)c3c2=O)cc1Cl | · | -14% | 19%[59 µM] | · | · | 35%
COc1cc(C(=O)COC(=O)c2cc([N+](=O)[O-])ccc2N2CCOCC2)ccc1OC(F)F | -3% | -27% | 32µM* | -1 | -17 | 16%
NC1(C(=O)O)CCc2cc(P(=O)(O)O)ccc21 (stereo not given) | · | · | -2%[59 µM] | · | · | ·
CC1Cc2ccccc2N1C(=S)Nc1cccc(S(=O)(=O)N(C)C)c1 (stereo not given) | -21% | -35% | 40µM* | 3 | -6 | 14%
COc1ccc(C)cc1S(=O)(=O)NCC(c1ccc2c(c1)OCO2)N1CCOCC1 (stereo not given) | 7% | -10% | -42% | 1 | 31 | 36%
Cc1c(F)cccc1NS(=O)(=O)c1ccc2c(c1)c(C)cc(=O)n2C | 50µM* | -7% | 5% | · | -1 | 41%
CCc1ccc(OCCn2ccnc2)cc1 | ? | 28µM* | 22µM* | 2 | -6 | ?
Cc1ccc(NS(=O)(=O)c2cc3c(cc2-c2cn[nH]c2)NC(=O)CO3)cc1C | · | -26% | · | · | · | ·
COc1cc(C2CC(=O)NC(SCC(=O)Nc3ccccc3C)=C2C#N)ccc1O (stereo not given) | -6% | -9% | -4%[59 µM] | -1 | -2 | 26%
CCOC(=O)CSc1n[nH]c(-c2cccnc2)n1 | 3% | 1% | 17% | -1 | 8 | 23%
S=c1nc(-c2cccc(Cl)c2)[nH][nH]1 | -20% | 2.5µM* | 1.6µM* | 4 | -11 | 12%
Cc1ccc2nc(/C(C#N)=C/c3ccc(O)c(O)c3)[nH]c2c1 | 7.9µM* | 16µM* | 8.9µM* | -25 | -7 | ?
CCCCNC(=O)c1ccc2nc(-c3ccco3)c(-c3ccco3)nc2c1 | 50µM* | 25µM* | 7.9µM* | -22 | -25 | ?
Oc1cccc(NC(=S)Nc2ccccc2)c1 | -8% | -15% | 50µM* | · | 4 | 31%
O=C1c2ccccc2C(Nc2ccccc2)N1c1cccnc1 (stereo not given) | -3% | -8% | 13% | -17 | 3 | 35%
O=C1CC(c2ccccc2Cl)c2c(sc3c(=O)[nH]c(CCl)nc23)N1 (stereo not given) | -11% | · | ? | · | · | ·
O=C(CSc1ccccc1C(=O)NCc1ccccc1)NC12CC3CC(CC(C3)C1)C2 | -8% | -16% | 10µM* | 0 | 15 | 26%
COc1cc(/C=N\NC(=O)OC(C)(C)C)ccc1OC(=O)c1ccco1 | 4% | ? | ? | -1 | -1 | -13%
OCCN1CCN(CC(O)COCCOc2ccc(Br)cc2)CC1 (stereo not given) | 20% | 18µM* | -13%[59 µM] | -10 | -2 | ?
CCOC(=O)c1c(C)[nH]c(C(=O)COC(=O)COc2ccccc2C=O)c1C | -36% | 45µM* | -3%[59 µM] | 3 | -8 | -13%
CCCOC(=O)c1cc(-c2ccc(C=O)o2)ccc1Cl | 2% | -3% | ? | -5 | -7 | 11%
CC(C)c1ccc(NS(=O)(=O)c2ccc(-n3cccn3)cc2)cc1 | -4% | -3% | · | 1 | 2 | 46%
SMILES | BAZ2B block | JMJD2A Tudor | G9a inh | CtBP-E1A inh | Six1-Eya2 inh | HP1b binding inh
COc1ccc(-c2cc3cc(-c4cc(OC)c(OC)c(OC)c4)ccc3o2)cc1 | 9% | -25% | 3%[0.501 µM] | 3 | 1 | 30%
COC(=O)c1c(NC(=O)CCCOc2ccc(C(C)(C)C)cc2)sc2c1C(C(=O)OC)CC2 (stereo not given) | 28µM* | 56µM* | 1.4µM* | · | · | -24%
Cn1cc(Cl)c(C(=O)N/N=C/c2ccc3c4c(cccc24)CC3)n1 | -17% | -8% | 12% | ? | -21 | 70%
CCOC(=O)c1cc(C)[nH]c(=O)c1C#N | 28% | 1% | 15% | · | -2 | 27%
COc1cc(-c2cc(-c3ccc(F)cc3)nc(N)c2C#N)ccc1O | 0% | -8% | 4% | -18 | -3 | 27%
CCN(CC)S(=O)(=O)c1ccc2oc(SCC(=O)NC3CC3)nc2c1 | ? | -1% | 13µM* | -4 | 2 | -22%
COc1cc(NC(=O)CN(C)Cc2ccc(OC(F)F)cc2)c(C)cc1[N+](=O)[O-] | 4% | -26% | ? | 10 | 5 | 5%
CCCCn1c(N)c(N(CCOC)C(=O)c2ccc(-c3ccc(C(C)=O)cc3)o2)c(=O)[nH]c1=O | 71µM* | ? | 13µM* | 7 | 0 | 17%
Cc1c(C)n(CC(O)CN2CCCCC2)c2ccccc12 (stereo not given) | 45µM* | 1.6µM* | ? | -15 | -15 | ?
CN(CCc1ccccn1)C(=O)CC1C(=O)NCCN1Cc1ccc(-c2ccccc2)cc1 (stereo not given) | -29% | -12% | 56µM* | 22 | 0 | 43%
CCN(CC)C(=O)CSc1nc(-c2cccs2)cc(-c2cccs2)c1C#N | -7% | 1%[57.1 µM] | 4µM* | 8 | 11 | -30%
CN(CCOCCOc1ccc(F)cc1)Cc1ccccc1 | 79µM* | 13µM* | ? | -26 | 2 | ?
CCN(C(=O)CN1CCc2ccccc21)c1c(N)n(Cc2ccccc2)c(=O)[nH]c1=O | -16% | -17% | 28µM* | -4 | -1 | 43%
CC(=O)Nc1ccc(S(=O)(=O)NC2=C(N3CCN(Cc4ccccc4)CC3)C(=O)c3ccccc3C2=O)cc1 | 20µM* | 35µM* | ? | ? | ? | 32µM*
CCOC(=O)[C@]12CCCC=C1N(Cc1cccc3ccccc13)C(=O)[C@H](CC(=O)NCc1cccs1)C2 | · | · | · | -3 | -11 | ·
COc1cc(NC(=S)Nc2ncccc2C)cc(OC)c1OC | ? | -32% | 10µM* | -1 | -8 | 14%
O=C(O)Cn1c(=O)c(-c2ccccc2)nc2ccccc21 | 5% | -10% | · | 9 | 0 | 56%
O=C(CNC(=O)c1ccc(C(F)(F)F)cc1)OC(C(=O)Nc1cc(C(F)(F)F)ccc1Cl)c1ccccc1 (stereo not given) | · | -19% | · | · | · | ·
COc1ccc(N2CCN(C(CNS(=O)(=O)c3ccccc3)c3ccccc3)CC2)cc1 (stereo not given) | 25µM* | 16µM* | 14µM* | ? | -23 | ?
CN(C)CCCNC(=O)c1cc(C(=O)c2ccccc2)c[nH]1 | 0% | -11% | 0%[2.33 µM] | -23 | -11 | 20%
COc1ccc(CC(=O)Nc2ccc(S(=O)(=O)Nc3nccs3)cc2)cc1 | -26% | ? | -79% | -2 | -5 | -8%
